From ChEMBL document CHEMBL1157539, “Thousands of chemical starting points for antimalarial lead identification” (Nature, 2010)

What follows are compounds tested on HepG2 (assay: GSK_TCMDC: Percent inhibition of human HepG2 cell line. Test compounds present at 10uM.).
Format: functional

For `CCOc1ccc(C(C)NC(=O)c2ccc(OC)c(Br)c2)cc1OCC` (stereo not given), which Inhibition is on record?
Its Inhibition is 9%.

How did the Inhibition turn out when `CC(C)C1CCc2nc(N)nc(N)c2C1.Cl` (stereo not given) was run?
Its Inhibition is 70%.

How did the Inhibition turn out when `Cc1cc(NCCc2cccc(F)c2)nc(NC(=N)Nc2cccc(C(F)(F)F)c2)n1` was run?
The Inhibition was 42%.

For `COc1cccc(Nc2c(C(N)=O)cnc3ccc(-c4ccccc4)cc23)c1`, which Inhibition is on record?
The Inhibition was 2%.

`CCCNc1ccc2nccc(CCN3CCC(NCc4ccc5c(c4)NC(=O)CS5)CC3)c2n1.Cl` was tested. Which Inhibition did it give?
Its Inhibition is 0%.

`CCN1CCN(c2cc(C)c3cc(NC(=O)c4ccc(Br)o4)ccc3n2)CC1` was tested. Which Inhibition did it give?
Its Inhibition is 0%.

Which Inhibition does the source give for `COc1ccc(CNCc2ccccc2)cc1-c1ccc(S(=O)(=O)NCCN2CCCC2)c(F)c1.O=C(O)C(F)(F)F` here?
The Inhibition was 29%.

How did the Inhibition turn out when `CC(C)(O)CC(C)(C)c1cc(Cl)ccc1O` was run?
The Inhibition was 5%.

With `CN(C)C(=O)c1ccc(CN(Cc2ccc3c(c2)OCCO3)Cc2ccc3c(c2)OCO3)cc1` as the compound, how does the Inhibition read?
The Inhibition was 0%.

With `Cc1nc(-c2nc(NCc3ccncc3)ncc2-c2ccsc2)sc1C` as the compound, how does the Inhibition read?
Its Inhibition is 8%.

Which Inhibition does the source give for `Cn1cccc1C(=O)C(=O)Nc1ccc(-c2ccc(-c3nc4cc(F)ccc4[nH]3)cc2)cc1` here?
Its Inhibition is 44%.

With `CCc1c(CCNCCCCCCNCc2ccc3c(c2CC)OCO3)ccc(OC)c1OC.Cl` as the compound, how does the Inhibition read?
The Inhibition was 38%.

Which Inhibition does the source give for `O=C(Nc1cccc(CN2CCCN(CCc3ccccc3)CC2)c1)c1cc2ccccc2s1.O=C(O)C(F)(F)F` here?
Its Inhibition is 37%.

For `O=C(Nc1ccc(Cn2ncc(N3CCCNCC3)c(Cl)c2=O)cc1)Nc1ccc(-c2ccccc2)cc1`, which Inhibition is on record?
Its Inhibition is 12%.

With `Cn1cnc(CCNC(=O)c2ccc(-c3ccc(-c4nc5cc(C(F)(F)F)ccc5[nH]4)s3)cc2)c1` as the compound, how does the Inhibition read?
Its Inhibition is 75%.

`CC(C)(Oc1c(C2CCN(CCCCNC(=O)c3ccc(-c4ccc(C#N)cc4)cc3)CC2)ccc2c1CCCC2)C(N)=O` was tested. Which Inhibition did it give?
Its Inhibition is 34%.

How did the Inhibition turn out when `CN1Cc2ccc(NS(=O)(=O)c3ccc(-c4ccoc4)cc3)cc2C1.Cl` was run?
The Inhibition was 0%.

For `COc1cc(NC(=O)c2cc([N+](=O)[O-])ccc2NC(=O)CNC2CCCCC2C)cc(OC)c1` (stereo not given), which Inhibition is on record?
Its Inhibition is 0%.

With `COc1cc2cc(C(=O)Nc3ccccc3)c(N)nc2cc1OC` as the compound, how does the Inhibition read?
The Inhibition was 0%.

With `CC1CN(CC(O)Cn2c3ccc(Br)cc3c3cc(Br)ccc32)CC(C)O1` (stereo not given) as the compound, how does the Inhibition read?
Its Inhibition is 0%.

Which Inhibition does the source give for `Cc1ccc(Nc2ccnc(Nc3ccc(C)c(F)c3)n2)cc1O.Cl` here?
Its Inhibition is 4%.

For `O=C(O)C(F)(F)F.OCC1CCN(Cc2ccc(-c3ccc(-c4nc5ccccc5[nH]4)cc3)cc2)CC1`, which Inhibition is on record?
Its Inhibition is 37%.

How did the Inhibition turn out when `CCCS(=O)(=O)c1nc(S(=O)(=O)c2ccc(Cl)cc2)c(N2CCCCC2)s1` was run?
Its Inhibition is 3%.

Which Inhibition does the source give for `NC1CCN(Cc2ccc(-c3ccc(-c4nc5ccccc5[nH]4)s3)cc2)C1.O=C(O)C(F)(F)F` (stereo not given) here?
The Inhibition was 32%.

How did the Inhibition turn out when `CCC(C)CN1C(=O)C(c2ccccc2)(c2ccccc2)N=C1N.O=CO` (stereo not given) was run?
The Inhibition was 11%.

How did the Inhibition turn out when `CN(c1ccccc1C(=O)Nc1cc(Cl)ccc1Oc1ccccc1)S(=O)(=O)c1ccccc1` was run?
The Inhibition was 47%.

For `C=Cc1ccc(-c2c(C)[nH]c(C)c(Br)c2=O)cc1`, which Inhibition is on record?
The Inhibition was 0%.

With `Fc1ccc2[nH]c(-c3cccc(-c4ccc(CNCCN5CCNCC5)cc4)c3)nc2c1.O=C(O)C(F)(F)F` as the compound, how does the Inhibition read?
The Inhibition was 9%.

For `CC(C)CNCc1ccc(-c2cccc(CN(CCN(C)C)C(=O)NCCc3ccccc3)c2)cc1.O=C(O)C(F)(F)F`, which Inhibition is on record?
Its Inhibition is 33%.

`COc1cccc(C(=O)Nc2ccc(-c3nc4ccccc4[nH]3)cc2)c1` was tested. Which Inhibition did it give?
Its Inhibition is 28%.

For `Cc1cc(Nc2cccc(C(F)(F)F)c2)nc2ccc(NC(=O)c3ccc(=O)[nH]c3)cc12`, which Inhibition is on record?
Its Inhibition is 21%.

`COc1ccc(C=C2SC(=N)N(c3ccccc3OC)C2=O)cc1` was tested. Which Inhibition did it give?
The Inhibition was 47%.

How did the Inhibition turn out when `COc1cc(Nc2nccc(Nc3ccc4c(C)n[nH]c4c3)n2)cc2ccccc12.Cl` was run?
Its Inhibition is 13%.

`O=C(NCCN1CCOCC1)c1ccc(-c2ccc(CNCCCc3ccccc3)cc2)nc1.O=C(O)C(F)(F)F` was tested. Which Inhibition did it give?
The Inhibition was 0%.

`COC(=O)c1ccc(OCC(O)CO)cc1O` (stereo not given) was tested. Which Inhibition did it give?
The Inhibition was 4%.

For `Cn1cc(CCNc2ccnc(N3CCC(c4ncc[nH]4)CC3)n2)c2ccccc21`, which Inhibition is on record?
Its Inhibition is 12%.

`O=S(=O)(c1ccc(Oc2ccccc2)cc1)N(CCC(O)(C(F)(F)F)C(F)(F)F)Cc1cccc(O)c1` was tested. Which Inhibition did it give?
Its Inhibition is 0%.

Which Inhibition does the source give for `COc1ccc(-c2ccc(NC(=O)c3ccc(Cl)cc3)cc2)cc1CN1CCNCC1.O=C(O)C(F)(F)F` here?
The Inhibition was 14%.

Which Inhibition does the source give for `COc1ccccc1-c1cccc2c(NC(=O)Nc3ccc4nccc(N5CCN(C)CC5)c4c3)ccnc12` here?
The Inhibition was 3%.

With `CCOc1ccc(Nc2cc(C)nc(Nc3ccc(OCC)cc3)n2)cc1` as the compound, how does the Inhibition read?
Its Inhibition is 3%.
